# From PubChem BioAssay
# Shown are actives, neighbours in structure and some others; about 28% of the full set was active somewhere.
# CYP2C9 inh = blockers of cytochrome P450 2C9 activity – biochemical, luminescence, ADME assay, primary screen | inhibition, % at 5 µM | P11712 | CYP2C9 Supersomes, luciferin-H conversion | 20% of 96,000 active | AID 777, 2007;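 active = blocking of liver enzyme CYP2C9 beyond about 50% at 5 µM, limit read from the data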
# Target sequence (P11712 whole entry, looked up): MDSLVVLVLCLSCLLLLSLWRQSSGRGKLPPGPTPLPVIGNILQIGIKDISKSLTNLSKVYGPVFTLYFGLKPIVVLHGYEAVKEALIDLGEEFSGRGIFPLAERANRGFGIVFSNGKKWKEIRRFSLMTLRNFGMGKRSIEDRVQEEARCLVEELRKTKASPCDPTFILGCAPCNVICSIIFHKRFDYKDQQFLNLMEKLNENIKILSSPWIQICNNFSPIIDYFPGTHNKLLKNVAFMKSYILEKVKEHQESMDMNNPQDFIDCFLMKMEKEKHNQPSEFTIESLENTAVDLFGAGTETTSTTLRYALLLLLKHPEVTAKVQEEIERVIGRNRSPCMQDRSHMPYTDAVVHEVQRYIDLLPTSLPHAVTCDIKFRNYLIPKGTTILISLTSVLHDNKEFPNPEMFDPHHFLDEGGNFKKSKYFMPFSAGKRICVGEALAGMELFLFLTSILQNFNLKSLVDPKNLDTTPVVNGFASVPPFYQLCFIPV
# CYP2C19 inh = blockers of cytochrome P450 2C19 activity – biochemical, luminescence, ADME assay, primary screen. P33261. CYP2C19 Supersomes, luciferin-H EGE luminescence, 30 min. inhibition, % at 5 µM. 21% of 96,000 active. AID 778, 2007;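 active = CYP2C19 inhibition above a set limit at 5 µM in the primary screen, cut at about 50% in these data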;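 note: plate controls were negative control wells for no effect and 2.5 mM tranylcypromine positive control for full effect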
# D1 allo mod = D1 CRE-luciferase signal change, two-sided – cell-based, HEK293 D1, dopamine EC30, D1 allosteric modulator project, primary screen; 5.9% of 58,000 active; D(1A) dopamine receptor (Homo sapiens), P21728; dopamine EC30 potentiation; actives deviate in either direction; B-score at 10 µM; AID 641, 2007;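 active = luminescence count or its row- and column-corrected plate score outside the 99.7% band of the plate's sample wells, on either side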
# DAT uptake mod = changed hDAT dopamine uptake under cocaine IC80, either direction, primary screen, cocaine antagonist project, cell-based, LLC-PK1 hDAT, [14C]-dopamine uptake, MLSMR. LLC-PK1 hDAT cells, [14C]-dopamine uptake with cocaine IC80; actives deviate in either direction. AID 449768, 2010. 1.3% of 110,000 active. Sodium-dependent dopamine transporter (Homo sapiens), Q01959. B-score at 10 µM;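 active = Z score or B-score, a plate-position-corrected score, falls beyond the plate's 99.7% confidence bounds, in either direction; inactive = both scores lie inside the 99.7% bounds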;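 note: scored against the spread of the other compound wells on the same plate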
# CYP2C19 act = human CYP2C19 activators, primary screen, biochemical, luminescence. Cytochrome P450 2C19 (Homo sapiens), P33261. recombinant CYP2C19, luciferin-H EGE luminescence; active compounds read high; 0 = fully inhibited enzyme, 1 = untreated enzyme. activation factor at 5 µM. 96,000 tested, under 10 active;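 active = activation factor of at least 2 at 5 µM in the primary screen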;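 note: 0 = wells with 2.5 mM tranylcypromine and 1 = vehicle-only wells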
# CYP2C9 act = human CYP2C9 activators, primary screen, biochemical, luminescence; Cytochrome P450 2C9 (Homo sapiens), P11712; recombinant CYP2C9, luciferin-H conversion; active compounds read high; factor 1 = untreated enzyme, 0 = blocked; activation factor at 5 µM; 1.4% of 96,000 active; AID 1024, 2008;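 active = activation factor of 2 or more for CYP2C9 at a 5 µM dose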;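 note: 0 = sulfaphenazole-blocked wells and 1 = vehicle-only wells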
# * marks the source's active call; other numbers are inactive results; nt = no result shown.
SMILES,CYP2C9 inh,CYP2C19 inh,D1 allo mod,DAT uptake mod,CYP2C19 act,CYP2C9 act
CCOc1cc(N2CCOCC2)c(OCC)cc1NC(=O)Cc1cccc2ccccc12,41.5,54.6*,nt,0.281,0.5,0.6
O=C(O)CCNS(=O)(=O)c1ccc(Oc2ccccc2Cl)cc1,16.7,1.8,nt,-0.107,1,0.8
O=S(=O)(NCCSc1ccc(Cl)cc1)c1ccc2c(c1)OCCO2,63.2*,85.7*,-0.0426,0,0.1,0.4
CC1C(C(=O)Nc2ccccc2)CCCC1(C)C(=O)O (configuration not stated),10.3,-4.6,nt,0.169,1,0.9
Cc1nn(-c2ccccc2)c2c1C(c1ccc(F)cc1F)C(C#N)=C(N)O2 (configuration not stated),82.0*,67.8*,1.92,0.123,0.3,0.2
CCOCCn1c(-c2ccc(OC)cc2)nc2ccccc21,34.3,25.8,-0.771,0.0796,0.7,0.7
Cn1nnnc1SCC(=O)N1c2ccccc2Sc2ccccc21,6.0,45.1,0.726,-0.0391,0.5,0.9
COc1ccc(CNc2nc3nc(C)c(Cl)c(C)n3n2)cc1OC,nt,nt,6.17*,1.09,nt,nt
CC(C)Cc1nc(SCC(=O)Nc2ccc(S(N)(=O)=O)cc2)n[nH]1,21.2,17.6,nt,1.04,0.8,0.8
Cc1cc(C(=O)NCCC2=CCCCC2)c(C)o1,27.0,61.1*,-6.61*,0.171,0.4,0.7
O=C(c1ccco1)N1CCN(C(=O)c2cnn3c2NC(c2cccs2)CC3C(F)(F)F)CC1 (configuration not stated),11.6,-5.5,0.224,0.195,1.1,0.9
O=C(CN1C(=O)CCSc2ccccc21)Nc1ccc2c(c1)OCO2,70.4*,90.0*,-0.618,-0.667,0.1,0.3
O=S(=O)(NCc1ccco1)c1ccccc1Br,nt,nt,nt,-0.315,nt,nt
O=S(=O)(c1cccc2ccccc12)N1CCSC1,-416.4,37.5,nt,-0.611,0.6,5.2*
CCN1CCCC1CNC(=O)c1ccc(CS(=O)(=O)c2ccccc2C)o1 (configuration not stated),-14.3,-12.2,-0.0998,-0.496,1.1,1.1
CCOC(=O)CSc1nnc(Cn2nnc(-c3ccccc3)n2)n1CC,-2.0,-0.8,0.0155,-0.19,1,1
COc1cccc(C(=O)Oc2cc3c4c(c2)C(C)=CC(C)(C)N4C(=O)C3=O)c1,-26.7,-5.4,nt,0.884,1.1,1.3
OCCN(CCO)c1ncnc2c1sc1nc(N3CCOCC3)c3c(c12)CCCC3,89.3*,80.9*,nt,4.06*,0.2,0.1
CNC(=O)CN(C1CCCCC1)S(=O)(=O)c1ccc(F)cc1,42.0,65.7*,-1.5,-1.21,0.3,0.6
Nc1nonc1-c1noc(-c2ccccc2Br)n1,-0.5,66.9*,0.563,-1.2,0.3,1
COc1ccc(NC(=O)C(NS(=O)(=O)c2ccc3c(c2)CCCN3C(C)=O)C(C)C)c(OC)c1 (configuration not stated),64.5*,12.5,nt,-0.502,0.9,0.4
Cc1cccc(N(CC(=O)NCC2CCCO2)C(=O)CCC(=O)Nc2cc(C)on2)c1 (configuration not stated),52.3*,33.8,-1.58,0.731,0.7,0.5
CC1CCCCN1CC(=O)Nc1sc2c(c1C#N)CCC2 (configuration not stated),61.1*,50.9*,-0.413,-0.194,0.5,0.4
COc1ccc(C2c3c(-c4ccccc4O)n[nH]c3C(=O)N2CCc2ccc(OC)c(OC)c2)cc1 (configuration not stated),96.1*,85.6*,4.58,0.877,0.1,0
COc1cc2c(cc1OC)-c1cc(NC3CCCCC3)nc(=O)n1CC2,-0.7,-3.3,nt,0.0438,1,1
SMILES,CYP2C9 inh,CYP2C19 inh,D1 allo mod,DAT uptake mod,CYP2C19 act,CYP2C9 act
COc1ccc(-n2c(SC3CCOC3=O)nc3ccccc3c2=O)cc1OC (configuration not stated),69.2*,40.2,2.37,-0.648,0.6,0.3
COc1cc(C(=O)Nc2ccc3c(c2)OCCO3)ccc1OC(F)F,-81.4,88.2*,0.101,-0.0256,0.1,1.8
Cc1ccc(N2CCCCn3c2nc2c3c(=O)[nH]c(=O)n2C)cc1,12.1,7.8,0.652,0.532,0.9,0.9
COc1cc(NC(=S)NN2CCN(C)CC2)cc(OC)c1,9.9,2.8,nt,0.4,1,0.9
COc1ccc(-c2nsc(SCC(=O)Nc3cc(C)on3)n2)cc1,54.0*,42.3,nt,-0.42,0.6,0.5
O=C1CC(Cc2ccc(Cl)cc2)C(=O)N1c1ccccn1 (configuration not stated),-1.1,43.6,-0.347,0.341,0.6,1
COc1ccc(C(=O)N2CCN(c3cccc(Cl)c3)CC2)c(OC)c1,69.1*,86.7*,-0.714,-0.0477,0.1,0.3
COc1ccc(NC(=O)c2ccco2)cc1NC(=O)c1ccco1,6.4,-1.4,-0.163,0.408,1,0.9
COc1ccc(OCC(=O)NNC(=O)c2cccnc2)cc1,-4.4,1.1,nt,0.0455,1,1
Cc1cc(C)c(S(C)(=O)=O)c(Oc2ccc(C(C)(C)C)cc2)n1,85.6*,35.3,nt,nt,0.6,0.1
COC(=O)c1ccccc1NC(=O)c1ccc(Cn2cc(Cl)cn2)o1,-32.6,50.4*,nt,-1.03,0.5,1.3
C=C(C)c1cccc(C(C)(C)NC(=O)N2CCN(CC(N)=O)CC2)c1,0.9,-11.4,-0.578,0.949*,1.1,1
Cc1nc(C(=O)Nc2ccccc2Cl)cc2c1[nH]c1ccccc12,20.6,-3.0,nt,0.339,1,0.8
O=C(COc1ccc(Cl)cc1)Nc1ccccc1N1CCOCC1,-19.3,25.5,0.25,-0.194,0.7,1.2
C[C@@H]1CN(CCCn2c3ccccc3c3ccccc32)C[C@H](C)N1,nt,nt,nt,0.202,nt,nt
O=C1CC(c2ccccc2)CN1Cc1ccccc1 (configuration not stated),18.7,92.9*,0.458,0.429,0.1,0.8
C/C=C\C=C\C(=O)N1CC2(CC(c3cccc(NC(=O)CC(c4ccccc4)c4ccccc4)c3)=NO2)C[C@H]1C(N)=O (some centres not stated),nt,nt,nt,-1.16,nt,nt
CCCCSc1nnc([C@@H](NC(=O)OC(C)(C)C)C(C)C)o1,43.9,50.2*,-0.573,0.561,0.5,0.6
Cn1c(NC(=O)C2c3ccccc3Oc3ccccc32)cc(=O)n(C)c1=O,14.6,23.0,3.15,-1.3,0.8,0.9
O=C(Nc1cccc(-c2nnc(-c3ccccc3)o2)c1)c1ccco1,23.2,13.5,-1.26,0.164,0.9,0.8
O=C(O)Cc1ccc(O)c(F)c1,nt,nt,nt,1.31,nt,nt
O=C(O)c1ccc(CSc2nnc(Cc3ccccc3)o2)cc1,0.7,-7.4,nt,0.327,1.1,1
